Results as given in PubChem BioAssay (NCI).
“And” between values parts separate entries of the source, which are not always exact repeats. Equal entries are not always repeated. The panel holds about 83,000 compounds, 20% with a hit somewhere; the sample as a whole holds those more often.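 Each cell line was grown in a 96-well plate and treated with one concentration of compound for 48 hours. Values below 10 were considered active.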 The source made the active and inactive calls.

Key:
Assay in all cases: NCI-60 one-dose screen, 48 h (100 = growth as untreated, 0 = no growth, -100 = all killed)
Conditions in all cases: 10 µM unless noted
SK-MEL-2 melanoma = system: SK-MEL-2 melanoma
EKVX NSCLC = system: EKVX NSCLC
SN12C renal = system: SN12C renal
UO-31 renal = system: UO-31 renal
TK-10 renal = system: TK-10 renal
ACHN renal = system: ACHN renal
CAKI-1 renal = system: CAKI-1 renal
A498 renal = system: A498 renal
CCRF-CEM leukemia = system: CCRF-CEM leukemia
MOLT-4 leukemia = system: MOLT-4 leukemia
SR leukemia = system: SR leukemia
RPMI-8226 leukemia = system: RPMI-8226 leukemia
OVCAR-8 ovarian = system: OVCAR-8 ovarian
OVCAR-5 ovarian = system: OVCAR-5 ovarian
OVCAR-4 ovarian = system: OVCAR-4 ovarian
SK-OV-3 ovarian = system: SK-OV-3 ovarian
IGROV1 ovarian = system: IGROV1 ovarian
OVCAR-3 ovarian = system: OVCAR-3 ovarian
HS 578T breast = system: HS 578T breast
NCI/ADR-RES ovarian = system: NCI/ADR-RES ovarian

Row | SMILES | growth (SK-MEL-2 melanoma) | growth (EKVX NSCLC) | growth (SN12C renal) | growth (UO-31 renal) | growth (TK-10 renal) | growth (ACHN renal) | growth (CAKI-1 renal) | growth (A498 renal) | growth (CCRF-CEM leukemia) | growth (MOLT-4 leukemia) | growth (SR leukemia) | growth (RPMI-8226 leukemia) | growth (OVCAR-8 ovarian) | growth (OVCAR-5 ovarian) | growth (OVCAR-4 ovarian) | growth (SK-OV-3 ovarian) | growth (IGROV1 ovarian) | growth (OVCAR-3 ovarian) | growth (HS 578T breast) | growth (NCI/ADR-RES ovarian)
1 | OB(O)c1ccsc1-c1nc2ccc3[nH]ncc3c2c2c1CCCC2 | 55.9% (inactive) | 34.7% (inactive) | 56.4% (inactive) | 38.3% (inactive) | 48.7% (inactive) | 23.3% (inactive) | 13.7% (inactive) | -2.71% (active) | 56.2% (inactive) | 58.5% (inactive) | 14.1% (inactive) | 60.3% (inactive) | 66.2% (inactive) | 92.1% (inactive) | 72.3% (inactive) | 15.3% (inactive) | 32.6% (inactive) | 85.2% (inactive) | 32.9% (inactive) | 75.6% (inactive)
2 | CC(C)(C)c1cc(C(C)(C)c2ccccc2)cc(Cc2cc(C(C)(C)c3ccccc3)cc(C(C)(C)C)c2O)c1O | 72.1% (inactive) | 110% (inactive) | 95.7% (inactive) | 80.9% (inactive) | 98.1% (inactive) | 102% (inactive) | 104% (inactive) | 125% (inactive) | 66.1% (inactive) | 54.4% (inactive) | -21.9% (active) | 91% (inactive) | 97.9% (inactive) | 91.8% (inactive) | 90.2% (inactive) | 105% (inactive) | 96.5% (inactive) | 106% (inactive) | 105% (inactive) | 102% (inactive)
3 | COc1ccc(-c2cc(-c3cc(OC)c(OC)c(OC)c3)c(C#N)c(=O)n2CCCCC(=O)O)cc1 | 107% (inactive) | 98.5% (inactive) | 90.6% (inactive) | 65.7% (inactive) | 112% (inactive) | 91.2% (inactive) | 70.9% (inactive) | 85.6% (inactive) | 85.3% (inactive) | 105% (inactive) | 72.6% (inactive) | 84.3% (inactive) | 92.4% (inactive) | 105% (inactive) | 91.5% (inactive) | 125% (inactive) | 104% (inactive) | 99.6% (inactive) | 87.7% (inactive) | 102% (inactive)
4 | CC(=O)Nc1c(I)c(NC(C)=O)c(I)c(C(=O)O)c1I | 111% (inactive) and 93.8% (inactive) | 102% (inactive) and 90.6% (inactive) | 102% (inactive) and 106% (inactive) | 76.3% (inactive) and 88.3% (inactive) | 120% (inactive) and 101% (inactive) | 96.9% (inactive) and 112% (inactive) | 89.8% (inactive) and 91.3% (inactive) | 107% (inactive) and 123% (inactive) | 95.9% (inactive) and 105% (inactive) | 96.9% (inactive) and 90.1% (inactive) | 86.7% (inactive) and 80.5% (inactive) | 106% (inactive) and 112% (inactive) | 101% (inactive) and 96.3% (inactive) | 102% (inactive) and 108% (inactive) | 90.4% (inactive) | 105% (inactive) and 110% (inactive) | 108% (inactive) | 111% (inactive) and 116% (inactive) | 105% (inactive) and 171% (inactive) | 106% (inactive) and 109% (inactive)
5 | COc1c(O)c(O)cc2c3c(oc12)CC(c1ccc2c(c1)OCO2)CC3=O (stereo not given) | 69.6% (inactive) | 65.2% (inactive) | 82.2% (inactive) | 44.7% (inactive) | 101% (inactive) | 29.7% (inactive) | 72% (inactive) | 97.9% (inactive) | 56.7% (inactive) | 43.5% (inactive) | 45.2% (inactive) | 62.5% (inactive) | 63% (inactive) | 116% (inactive) | 80.5% (inactive) | 90.1% (inactive) | 54.5% (inactive) | 63.8% (inactive) | 93.8% (inactive) | 67% (inactive)
6 | O=C(CN1C(=O)S/C(=C\C(Cl)=C\c2ccccc2)C1=O)NC1C=CS(=O)(=O)C1 (stereo not given) | 9.43% (active) | 17.7% (inactive) | -13.2% (active) | -78% (active) | -14.7% (active) | -57.5% (active) | 16.9% (inactive) | 97.2% (inactive) | 7.5% (active) | 4.12% (active) | 6.39% (active) | 0.667% (active) | 4.68% (active) | 44.2% (inactive) | 39.4% (inactive) | 98.8% (inactive) | -16.1% (active) | -12.6% (active) | 51.7% (inactive) | 24.7% (inactive)
7 | Clc1ccc(/C=N\N2CCCCCC2)cc1 | 122% (inactive) and 106% (inactive) | 88.7% (inactive) and 90.9% (inactive) | 90.9% (inactive) and 106% (inactive) | 88.4% (inactive) | 105% (inactive) and 103% (inactive) | 99.5% (inactive) and 102% (inactive) | 124% (inactive) and 94.9% (inactive) | 79.6% (inactive) | 101% (inactive) | 109% (inactive) and 99.4% (inactive) | 93.8% (inactive) and 79.5% (inactive) | 107% (inactive) | 116% (inactive) and 98.7% (inactive) | 87.8% (inactive) and 95% (inactive) | 91.9% (inactive) | 110% (inactive) and 109% (inactive) | 103% (inactive) | 101% (inactive) and 116% (inactive) | 109% (inactive) and 139% (inactive) | 104% (inactive)
8 | C=C(C)[C@@H]1CC[C@]2(C(=O)O)CC[C@]3(C)[C@H](CC[C@@H]4[C@@]5(C)CCC(N)C(C)(C)[C@@H]5CC[C@]43C)[C@@H]12 (stereo not given in full) | 93% (inactive) | 67.6% (inactive) | -7.83% (active) | 63.4% (inactive) | 47.8% (inactive) | 8.7% (active) | 48.6% (inactive) | 78.1% (inactive) | -8.42% (active) | 25.7% (inactive) | -8.86% (active) | -33.6% (active) | 20.8% (inactive) | 96.6% (inactive) | 36.8% (inactive) | 106% (inactive) | 74.4% (inactive) | -31.5% (active) | 93.1% (inactive) | 69.7% (inactive)
9 | CCOc1nc(-c2ccccc2)cc2c(O)c(C(=O)N/N=C/c3ccc(N(C)C)cc3)[nH]c(=O)c12 | 78.8% (inactive) | 97.5% (inactive) | 103% (inactive) | 88.2% (inactive) | 126% (inactive) | 102% (inactive) | 108% (inactive) | 97.3% (inactive) | 98.1% (inactive) | 95.1% (inactive) | 101% (inactive) | 102% (inactive) | 115% (inactive) | 115% (inactive) | 148% (inactive) | 197% (inactive) | 15.7% (inactive) | 111% (inactive) | 94.1% (inactive) | 105% (inactive)
10 | Clc1ccc(Nc2nc(Nc3ccc(Cl)cc3)nc(Nc3ccc(-c4cc(-c5cccc(Cl)c5)on4)cc3)n2)cc1 | 72.9% (inactive) | 82.9% (inactive) | 94.4% (inactive) | 90.1% (inactive) | 155% (inactive) | 86.4% (inactive) | 85.4% (inactive) | 99.9% (inactive) | 61% (inactive) | 7.82% (active) | -9.82% (active) | 87% (inactive) | 85.5% (inactive) | 71.4% (inactive) | 101% (inactive) | 103% (inactive) | 104% (inactive) | 90.1% (inactive) | 105% (inactive) | 84.1% (inactive)
11 | O=C(/C=C/c1ccc([N+](=O)[O-])cc1)c1ccccc1 | 91.1% (inactive) | 90.8% (inactive) | 99.8% (inactive) | 74.8% (inactive) | 68.9% (inactive) | 99.6% (inactive) | 96.2% (inactive) | 103% (inactive) | 76.7% (inactive) | 55.1% (inactive) | 7.6% (active) | 41.6% (inactive) | 98.3% (inactive) | 106% (inactive) | 98.1% (inactive) | 92.5% (inactive) | 87.3% (inactive) | 99.6% (inactive) | 93.2% (inactive) | 103% (inactive)
